This is a sample that favours compounds with a hit; in the whole collection about 2.1% have one here.
PfHsp90 yeast 2: reduces growth (ATP signal) of yeast expressing P. falciparum Hsp90. S. cerevisiae expressing PfHsp90, BacTiter-Glo ATP, 48 h; yeast lacking PDR1 and PDR3 efflux regulators. inhibition, % at 9.4 µM. 310,000 tested, 0.32% active;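 active means every replicate shows inhibition above about 80%, whatever the replicate mean, limit read from the data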;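 further: 0% = DMSO neutral controls and 100% = 20 µM radicicol positive controls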
NSD2 HMT inh: inhibitors of human histone methyltransferase NSD2 | 310,000 tested, 0.54% active | inhibition, % at 12.5 µM | NSD2 peptide methylation, AlphaScreen, 120 min | AID 743445; in the data active means inhibition above about 50%
SIRT5 block: sirtuin-5 (human) deacylase inhibition. Q9NXA8. Purified SirT5, succinyl-peptide AMC, trypsin-coupled fluorescence. inhibition, % at 15 µM. 330,000 tested, 1.1% active. AID 652115; in the data active means inhibition above about 15%
Target sequence (Q9NXA8 whole entry, looked up): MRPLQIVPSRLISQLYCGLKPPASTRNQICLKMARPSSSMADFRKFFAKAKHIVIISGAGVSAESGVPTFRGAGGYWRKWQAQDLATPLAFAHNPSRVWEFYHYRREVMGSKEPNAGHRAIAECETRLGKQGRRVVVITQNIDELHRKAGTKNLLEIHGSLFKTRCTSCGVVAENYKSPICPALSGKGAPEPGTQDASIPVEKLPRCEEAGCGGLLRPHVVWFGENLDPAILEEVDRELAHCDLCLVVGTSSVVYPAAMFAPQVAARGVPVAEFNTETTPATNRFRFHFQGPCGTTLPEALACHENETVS
ARNT-TACC3 inh: disruptors of human ARNT/TACC3 interaction. Q9Y6A5. AlphaScreen His-ARNT PAS-B/GST-TACC3 binding, luminescence; TACC3 fragment carries E629A point mutation. inhibition, % at 9.99 µM. 390,000 tested, 0.66% active;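 active means mean inhibition of replicates at least 50% and at least half of replicates each reaching 50%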;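 further: 0% = complete ARNT plus TACC3 wells and 100% = ARNT alone without TACC3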
CASP6 VEID inh: inhibitors of human caspase-6 | P55212 | purified caspase-6, Z-VEID-R110 cleavage fluorescence | inhibition, % at 12.5 µM | 350,000 tested, 0.53% active | AID 686996;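 active means mean inhibition across replicates at least about 35%, with every replicate also reaching that limit, limit read from the data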;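 further: 0% = median of neutral control wells and 100% = no fluorescence left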
Target sequence (P55212 24-179 limits assumed): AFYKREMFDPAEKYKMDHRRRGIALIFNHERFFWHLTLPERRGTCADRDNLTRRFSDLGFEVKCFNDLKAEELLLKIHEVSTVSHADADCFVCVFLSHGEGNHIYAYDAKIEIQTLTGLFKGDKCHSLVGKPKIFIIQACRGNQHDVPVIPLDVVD
Target sequence (P55212 194-293 limits assumed): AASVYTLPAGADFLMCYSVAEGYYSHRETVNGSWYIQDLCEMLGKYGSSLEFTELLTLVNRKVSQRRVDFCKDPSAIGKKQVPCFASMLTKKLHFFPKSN
Numbers without * were called inactive; . = no result given.

SMILES	PfHsp90 yeast 2	NSD2 HMT inh	SIRT5 block	ARNT-TACC3 inh	CASP6 VEID inh
O=C(O)c1ccc(N=Nc2c(O)[nH]c3cc(Cl)ccc23)cc1	-8.3	3.9	11.5	-0.5	38.3*
Cc1ccc(S(=O)(=O)Nc2ccc3c(c2)C(=O)N([C@H](C)CO)C[C@@H](C)[C@@H](CN(C)S(=O)(=O)c2ccccc2)OCCCC[C@@H](C)O3)cc1	.	.	20.7*	.	1.7
COC(Cc1nnc(SC)n1-c1ccc(Cl)cc1)OC	23.5	-3.5	.	-3.6	.
COC(=O)C1=NNC(C(=O)c2ccco2)C1c1ccccc1 (centres undefined)	-18.9	0.0	21.9*	-4.2	-3.5
C[C@@H]1CN([C@H](C)CO)S(=O)(=O)c2ccc(-c3ccccc3)cc2O[C@H]1CN(C)C(=O)Nc1ccccc1F	.	.	5.7	-0.5	2.0
CCOc1ccc2nc(N3C(=O)C(O)=C(C(=O)c4ccco4)C3c3ccco3)sc2c1 (centres undefined)	14.9	25.9	2.8	.	36.0*
C/C(=N\Nc1ncnc2sc(C)c(C)c12)c1ccccn1	104.3*	32.7	-7.7	.	-10.4
O=C(/C=C/c1ccccc1Cl)c1ccc(O)cc1	110.3*	16.3	0.9	5.1	7.0
CC(C)CCN1CCN(Cc2cnc(N3CCCC3)s2)CC1CCO (centres undefined)	-21.7	-0.5	38.2*	24.8	2.9
CC(C)(C=O)C1=CC(=O)c2ccccc2C1=O	105.7*	92.3*	.	11.3	34.9
O=C(COC(=O)c1ccc([N+](=O)[O-])o1)Nc1ccc(N2CCOCC2)cc1	31.4	2.3	-2.9	4.9	33.8
COc1ccc(CN(C)C[C@H]2OCCCC[C@@H](C)Oc3ccc(NS(=O)(=O)c4cn(C)cn4)cc3C(=O)N([C@H](C)CO)C[C@H]2C)cc1	.	.	1.2	-0.9	-1.4
O=C(/C=C/c1ccccc1Cl)c1cccnc1	70.8	-0.2	.	-3.6	.
N#CC1(NC(=O)CSc2nnc(COc3ccccc3F)n2N)CCCCC1	-28.3	-2.1	-4.8	-0.8	71.9*
C[C@H](CO)N1C[C@H](C)[C@H](CN(C)Cc2ccc(C(=O)O)cc2)OCCCC[C@H](C)Oc2ccc(NC(=O)Nc3ccc(C(F)(F)F)cc3)cc2C1=O	.	.	-1.5	-4.2	1.1
COc1ccc(NC(=O)N(C)C[C@@H]2Oc3ccc(NC(=O)CCCCCC(=O)Nc4ccccc4N)cc3CC(=O)N([C@H](C)CO)C[C@H]2C)cc1	.	.	.	2.7	-0.8
Cc1ccc(-c2nc(Nc3cccc(C)c3)sc2CC(=O)O)cc1	-0.2	.	0.3	.	0.0
CN(CC1CCCO1)S(=O)(=O)c1ccc(C(=O)Nc2ccccc2F)cc1 (centres undefined)	-16.9	-2.7	-12.2	21.1	-2.7
COc1cc(/C=N/NC(=O)/C(=C/c2ccccc2)CCO)ccc1O	-45.1	-2.5	.	-5.3	.
C[C@@H]1CN([C@@H](C)CO)S(=O)(=O)c2ccc(C#Cc3ccccn3)cc2O[C@@H]1CN(C)Cc1cccc(F)c1	.	.	19.8*	-0.5	0.3
C[C@@H]1CN([C@H](C)CO)C(=O)c2cc(-c3ccccc3F)cnc2O[C@@H]1CN(C)C(=O)C1CCC1	.	.	8.3	12.8	-0.7
COc1ccc(CN(C(=O)Cn2nnc(-c3ccc(C)o3)n2)C(C(=O)NCC2CCCO2)c2ccco2)cc1 (centres undefined)	3.5	.	112.2*	-18.5	3.4
Cc1ccc(S(=O)(=O)c2nc(-c3ccccc3F)oc2N2CCN(C)CC2)cc1	.	12.0	.	.	.
CCNC(=O)CCSc1nnc(-c2ccncc2)o1	.	-4.1	20.2*	5.8	2.0
Cc1ccccc1C(=O)NNC(=S)NC(=O)c1ccccc1	-43.4	-0.9	.	17.5	.
SMILES	PfHsp90 yeast 2	NSD2 HMT inh	SIRT5 block	ARNT-TACC3 inh	CASP6 VEID inh
O=C(CSc1nc(-c2ccccc2)c(-c2ccccc2)o1)Nc1nncs1	-3.9	1.0	.	-6.8	.
Cn1cc2ccc([N+](=O)[O-])cc2n1	6.0	28.8	1.2	-5.3	-0.2
CCS(=O)(=O)NCC[C@H]1CC[C@H](NC(=O)C2CCC2)[C@@H](CO)O1	.	.	2.6	-10.8	-2.4
N#C[C@@H]1[C@@H](c2ccc(-c3cccc(F)c3)cc2)[C@@H](CO)N1C(=O)NC1CCCCC1	.	.	3.8	.	0.7
CN(C)C(=S)Nc1cccc(-c2n[nH]c(=S)o2)c1	-1.1	2.0	-3.4	0.7	2.2
CCc1ccc(C(c2ccc(CC)cc2)C(Cl)Cl)cc1	25.5	.	.	.	-4.2
CC(C)CC#Cc1ccc([C@H]2[C@@H](CO)N3CCCCN(C(=O)NC4CCCC4)C[C@@H]23)cc1	.	.	5.6	3.9	-1.1
O=c1/c(=C/c2ccco2)sc2n1CN(c1ccccc1)CN=2	-21.6	20.6	.	0.4	.
COCCCNC(=O)CSc1ccsc1[N+](=O)[O-]	-16.2	8.5	0.8	.	20.1
O=C(Cn1nc(-c2ccc(Cl)cc2)ccc1=O)NCC1CCCO1 (centres undefined)	17.4	.	19.4*	-3.0	-1.0
CCc1ccc([C@@H]2CC=C(C(=O)O)[C@H](c3ccccc3)N2S(=O)(=O)c2ccc(C)cc2)cc1	-17.3	.	1.3	-4.0	6.0
CCN(CC)CCSc1nc(O)c(-c2ccccc2)c(=O)n1-c1ccccc1	-16.4	5.1	16.3*	-5.0	-3.4
O=C(NCCc1cnc[nH]1)Nc1cccc(C(F)(F)F)c1	-8.6	5.7	-11.4	48.5*	-5.4
Cc1ccc(Cc2c(-c3cccc(Br)c3)nc3c(Cl)cc(C(F)(F)F)cn23)cc1	.	.	25.0*	.	-0.5
O=C(COC(=O)CNC(=O)c1ccccc1)NC1CCCCC1	16.9	-1.8	-1.7	-4.9	-1.4
CN(C)c1cccc2c1c(NS(=O)(=O)c1cn(C)cn1)nn2C	-12.3	77.9*	3.6	31.4	52.5*
C[C@H]1CN([C@@H](C)CO)C(=O)CCCn2nncc2CO[C@H]1CN(C)Cc1cccc(O)c1	.	.	-2.0	0.9	1.2
c1cnc(N2CCN(c3nc4ccccc4n4cnnc34)CC2)nc1	-1.5	-1.1	.	48.9*	.
Cc1[nH]c(N=Nc2ccccc2)nc1N=Nc1ccccc1	103.9*	23.7	6.3	16.5	1.3
O=C(O)C[C@@H]1CC[C@@H](NC(=O)c2ccccc2F)[C@H](CO)O1	.	.	-2.6	-5.0	1.0
COc1ccccc1/C=C1\SC(=S)N(CCC(=O)Nc2ccc(C(=O)O)c(O)c2)C1=O	-5.5	30.2	45.8*	-0.8	40.8*
COc1ccccc1NC(=O)N1CC(=O)N2[C@H](CO)[C@@H](c3ccc(C#CC4CC4)cc3)[C@H]2C1	.	.	22.1*	.	.

Screening results: PubChem, Broad Institute
